Results: ChEMBL document CHEMBL3988442, “University of Dundee, Small-Polar-MMV Screening Library” (2021)
The campaign covered roughly 48,000 compounds. About 13,000 (27%) showed an effect of 50% or more. Some of the results follow.

Each compound was assayed on Wolbachia pipientis (assay: Anti-Wolbachia Cell-Based Screen). Settings: 5 µM.
Assay type: functional
Set-up: scale not given: in the data most compounds retested in dose-response had high values

Compound | Percent Effect
CC(C)(C)c1nnc2n1C(C(=O)N1CCOCC1)CC2 (stereo not drawn) | 111.9%
Cc1ncsc1C(=O)NC1CCN(CCC(N)=O)CC1 | -6.823%
Cc1ccc(S(=O)(=O)NC[C@H]2OC[C@@H](NCc3ccccn3)[C@@H]2O)cc1 | 0.9418%
Cc1ccc(C(=O)NCC2COCCO2)c(=O)[nH]1 (stereo not drawn) | 4.795%
O=S(=O)(Nc1c(F)cccc1N1CCCC1)c1cncc(F)c1 | -6.105%
O=C(O)CC[C@@H]1CN(c2ncnc3[nH]ccc23)CC[C@@H]1N1CCOCC1 | -3.371%
COCCOC(=O)N1C[C@H]2CC[C@@H]1CN(C1Cc3ccccc3C1)C2 | 9.586%
NS(=O)(=O)c1cc(C(=O)N2CCCC(n3ccnc3)C2)cs1 (stereo not drawn) | 104.4%
CCCc1nc(CN2CCN(CC(O)c3ccccc3)CC2)no1 (stereo not drawn) | -2.88%
COc1ccc(Cc2ncc3c(n2)CN(C(=O)C(C)(C)OC)C3)cc1 | 70.44%
CS(=O)(=O)c1ccc(C(O)CN2CCC(c3ccn[nH]3)CC2)cc1 (stereo not drawn) | -3.645%
COc1cc2c(cc1OC)S(=O)(=O)N(Cc1cnn(C)c1)C2=O | -5.179%
CCC1CCCN(CC(=O)Nc2oc(C)c3c(C)n[nH]c(=O)c23)C1 (stereo not drawn) | 7.246%
CC1c2ncc(Cn3cncn3)n2CCN1C(=O)c1ccccn1 (stereo not drawn) | 114.5%
CCn1c(CN(C)C)nnc1C1CCN(Cc2cccc(F)c2F)CC1 | 8.209%
COc1ccc(OC)c(Sc2ncccc2C(=O)NCC2CC2)c1 | 167.1%
O=S(=O)(Cc1cc(-c2ccccc2)no1)CC1CCCO1 (stereo not drawn) | 117.5%
CCn1ccnc1CN1CCN(c2ccc3nnc(C)n3n2)CC1 | -14.29%
O=C(Nc1cnc(N2CCOCC2)nc1)c1ccc(C(F)(F)F)cc1 | -14.92%
CCOC(=O)c1coc(N2CCC(C(O)CC(C)C)CC2)n1 (stereo not drawn) | -3.785%
Cc1c(Cl)c(C(=O)N2C[C@@H](C(=O)O)[C@H](c3cccnc3)C2)nn1C | 7.348%
Cl.Cl.O[C@@H]1C[C@@](CNCC2CC2)(COc2cccnc2)C[C@@H]1O | -8.613%
CN(C)C(=O)[C@@H]1C[C@@H]2[C@@H](CCN2Cc2nccs2)O1.O=C(O)C(F)(F)F | 111.2%
O=C(O)C(F)(F)F.O=C(O)C(F)(F)F.O=C(c1ccsc1)N1CCC2(CC1)COCCN(Cc1ccncc1)C2 | 15.81%
CCOCCN1Cc2ncn(C)c2C(COCC2CCOCC2)C1.O=C(O)C(F)(F)F.O=C(O)C(F)(F)F (stereo not drawn) | -3.886%
CCN(CC)S(=O)(=O)NCc1ccc(-c2ccc(C(N)=O)c(C)n2)cc1 | 82.68%

Compound | Percent Effect
CC(C)(O)CN1CCN(C(=O)COCC(F)(F)F)CC1 | 2.26%
Cc1ccccc1CSc1nc(N)cc(N2CCC(CC(N)=O)CC2)n1 | 7.144%
CC(=O)N1CCN(c2nc(C(F)(F)F)nc3sc(C)c(C)c23)CC1 | 10.88%
CN(c1ccncn1)C1CC2(CCN(C(=O)c3cccn3C)C2)C1 (stereo not drawn) | 100.1%
COc1ncccc1NC(=O)C1CCN(S(C)(=O)=O)CC1 | 9.079%
NC(=O)c1cnc(NCC(=O)NCc2ccccc2)c(Cl)c1 | -2.32%
Cl.O=C(CCC1CCCC1)NCCn1nc(C2CCNC2)c2nccnc21 (stereo not drawn) | -7.206%
CC1c2ncc(CNC(=O)C3CC3)n2CCN1Cc1ccsc1.O=C(O)C(F)(F)F (stereo not drawn) | 96.09%
CN(CC1COc2ccccc2O1)C(=O)C1=NN(C)C(=O)CC1 (stereo not drawn) | -4.029%
CCCn1nc(C(=O)NCc2nnc3n2CCC3)ccc1=O | 10.17%
COc1cc(CC(O)CC#N)c(OC)c2c1OCO2 (stereo not drawn) | -11.73%
CN1CCN(Cc2cn3c(n2)CN(C(=O)N2CCOCC2)CC3)CC1.O=C(O)C(F)(F)F.O=C(O)C(F)(F)F | -14.48%
CCC1CN(CCNS(C)(=O)=O)c2ccccc2O1 (stereo not drawn) | -11.22%
COc1ccccc1C1(NCc2c(C)nc3c(C)cccn23)CCCC1.Cl | 58.58%
O=c1c(-c2ccnc(N3CCCC[C@@H]3CO)n2)cnc2sccn12 | 125.6%
CN(C)Cc1nnc(C2CCN(c3nccc(N)n3)CC2)n1C1CC1 | 9.294%
Cn1ncc(NC(=O)Cn2cc(-c3ccc(F)cn3)cn2)n1 | 2.479%
CCCOc1ccc(NC(=O)NCCC(=O)N(C)C)cc1Cl | -12.35%
COc1ccc(-c2nc(CN3CCOCS3(=O)=O)c(C)o2)cc1 | 1.396%
Cc1ccc(NC2CCN(C(=O)COC3CCCC3)CC2)nn1 | 70.65%
CN1CCC(C(=O)NCCC2CN(c3cnn(C)c(=O)c3)CCO2)CC1 (stereo not drawn) | 98.07%
CN(Cc1cnc(N)nc1)C(=O)C1CCN(C(=O)C2CCCC2)CC1 | -2.189%
COc1ccc(-c2cc(CNc3ncnc4c3CCNCC4)no2)cc1 | 113.1%
COCC1c2nnn(C)c2CCN1C(=O)COc1ccccc1C (stereo not drawn) | 112%
COc1cc(CNC(=O)Nc2nnc(C(C)C)s2)ccc1O | 0.367%
Cn1ncc(C(=O)O)c1C(=O)Nc1nc2ccc(Br)cc2s1 | 84.26%

Compound | Percent Effect
CNC(=O)C1(c2cnccn2)CCCN1C(=O)c1ccccc1F (stereo not drawn) | 99.27%
Cc1ccc(CN2CCCC3(CCC(=O)N3)CC2)s1.O=C(O)C(F)(F)F (stereo not drawn) | 3.95%
Cc1cc(C(=O)N2CC[C@@H]3CO[C@@H](CN4CCCC4)[C@@H]3C2)no1 | -4.858%
OCCN(Cc1ccccc1)Cc1nc(-c2ccc3c(c2)OCO3)no1 | 99.41%
CC(NCCN1CCC(N(C)C)CC1)c1ccc(Cl)s1 (stereo not drawn) | 1.149%
CC(=O)N1[C@H](CN(C)C)C[C@@H]2CN(c3ncc(F)cn3)CC[C@@H]21.O=C(O)C(F)(F)F.O=C(O)C(F)(F)F | -11.57%
C[S+]([O-])c1ccc(NC(=O)Cc2cccnc2)cc1F (stereo not drawn) | 6.367%
COc1ccc(Cl)cc1CS(=O)(=O)CC(=O)N(C)Cc1ccccc1F | -1.573%
CCn1nc2c(cc1=O)CN(CC1CCCCO1)CC2 (stereo not drawn) | -5.782%
CC1(Cc2ccc(Cl)cc2)Cc2cc(CCC(=O)O)ccc2O1 (stereo not drawn) | 128.5%
NC(=O)c1nc2c(s1)CCN(C(=O)Nc1ccccc1)CC2 | 118.3%
COc1ccc(CN2C[C@@H]3CN(Cc4ccncc4)C[C@@H]3C2=O)cc1.O=C(O)C(F)(F)F.O=C(O)C(F)(F)F | -12.53%
COc1cc(Oc2ncccc2C(F)(F)F)ccc1CN1CCCC1 | 7.614%
CNC(=O)c1cccc(CCNc2ccccn2)c1 | -20.45%
O=C(c1ccncc1)N1CCC(O)(Cn2ccc3ccncc32)CC1 | -4.152%
CNc1ncc(C(=O)N2CCCC(CO)(CCCOC)C2)cn1 (stereo not drawn) | -3.097%
Cc1nc(C)n(CC2CCCN2Cc2cc(C)on2)n1 (stereo not drawn) | -8.278%
c1ncn(Cc2ccc(CNCc3ccc4c(c3)OCCO4)cc2)n1 | 118.2%
CCN1CC(CN(C)Cc2nc(-c3cccc(Cl)c3)oc2C)CC1=O (stereo not drawn) | 102.8%
Cc1ccc(N2CCCc3sc(C(=O)NCCO)nc32)nn1 | -4.347%
O=C(COCC1CC1)N1CCCC(n2cncn2)C1 (stereo not drawn) | 10.78%
CNc1nc(C(=O)N2CCCC(c3nccn3CC3CCC3)C2)cs1 (stereo not drawn) | 4.458%
O=S(=O)(NCCNc1cc(-n2cccc2)ncn1)c1cccs1 | 9.931%
Cc1csc(CN2C[C@@H]3CN(S(C)(=O)=O)CCO[C@@H]3C2)n1 | -30.25%
Cn1cc(CN2CCc3ncnc(N4CCOCC4)c3CC2)cn1.O=C(O)C(F)(F)F.O=C(O)C(F)(F)F.O=C(O)C(F)(F)F | -9.324%
CCOC1CCN(C(=O)c2c(Cl)c3ccccc3n2C)CC1 | 4.018%

Compound | Percent Effect
CS(=O)(=O)N[C@@H]1CN(Cc2ccc3ncccc3c2)C[C@H]1O | 100.1%
CN(CCCc1ccc(C(F)(F)F)cc1)Cc1nccn1C | -12.04%
CN(CC1CC1)C(=O)c1cc2c(c(S(N)(=O)=O)c1)CCC2 | -0.6394%
CC(C)N1c2sc(-c3ccccc3)nc2CC1C(=O)NC1CCCC1 (stereo not drawn) | 22.35%
COCC1c2nnn(CC3CC3)c2CCN1C(=O)c1cccn1C (stereo not drawn) | -3.461%
CCc1ncnc2c1CCN(C(=O)c1ccncc1F)CC2.O=C(O)C(F)(F)F | 6.56%
O=C(NN1CCCc2ccccc21)c1c[nH]c(=O)[nH]1 | -8.796%
CC(C)CCNC(=O)c1ccc(-c2ccco2)[nH]c1=O | 11.73%
CC(NC(=O)NC1CCN(Cc2ccccc2)CC1)c1nncn1C (stereo not drawn) | -0.6608%
COC(=O)NCC(=O)NCC(C)(C)c1cccc(C(F)(F)F)c1 | -0.4386%
COCC1CN(Cc2ccc(C)o2)Cc2nnn(C)c21.O=C(O)C(F)(F)F (stereo not drawn) | 3.893%
CCc1noc(CNc2c(F)cccc2-n2cccn2)n1 | -15.19%
Cc1ccc2nc(C(=O)N3CC(n4nc(C)cc4C)C3)cn2c1 | -3.622%
CC(C)Cc1nc(COc2ccc(N(C)C(N)=O)cc2)no1 | -36.1%
CCc1ncc2c(n1)CN(CC(O)COc1ccc(C#N)cc1)CC2 (stereo not drawn) | -19.89%
Cc1c(F)cccc1CN1CCn2nc(CNC(=O)N(C)C)cc2C1 | 9.061%
COCC1CN(Cc2ccc(C)o2)Cc2cn(C)nc21.O=C(O)C(F)(F)F.O=C(O)C(F)(F)F (stereo not drawn) | -19.49%
CCc1c(NCc2ccc(F)cc2)cnn1CC(C)C | 0.9512%
O=C(CC1CC1)N1CCC2(CC1)CC(Oc1ccccc1)CO2 (stereo not drawn) | -7.215%
COc1nc(C)c(C(=O)N2CCc3[nH]nc(Cc4ccccc4)c3C2)s1 | 2.938%
CCc1nnc(CN2CCCCC2Cn2cncn2)o1 (stereo not drawn) | 78.77%
CCC(C(=O)NCCc1nc(C)cc(C(F)(F)F)n1)n1cccn1 (stereo not drawn) | 110%
CC1CN(C(=O)Nc2cc(C(F)(F)F)c[nH]c2=O)CC(C)(C)O1 (stereo not drawn) | 113.6%
CN(CC(=O)Nc1ccc(Br)cn1)C(=O)Cc1ccc(O)cc1 | -6.927%
COc1c(CNCc2cccc(C(=O)N(C)C)c2)c(C)nn1C | 120.7%
